Hits are enriched below; roughly 1.8% of the tested compounds scored in any of these assays.
Mito fusion yeast – qHTS Assay for Small Molecule Inhibitors of Mitochondrial Division or Activators of Mitochondrial Fusion; S. cerevisiae fusion-defective mutant growth rescue, CellTiterGlo 48 h; Potency, µM (top dose mostly 46.1 µM), actives largely listed as activators; AID 485298, 2010; 320,000 tested, 0.23% active; also: nearly all actives have a fitted effect of over 45% in size
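Compounds are tested for their ability to restore growth of mitochondrial fusion-defective yeast strains at non-permissive 37C in YPEG medium over 48 hours. Viability is quantified by luciferase luminescence.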
GRP78 ERSR act – qHTS for Inducers of the Endoplasmic Reticulum Stress Response (ERSR) in Human Glioma: qHTS; U87-MG GRP78 promoter luciferase reporter, 16 h; 420,000 tested, 0.02% active; Potency, µM, actives largely listed as activators; also: series mostly up to about 76 µM; nearly all actives have a fitted effect of over 35% in size
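Stably transfected U87-MG human glioma cells carrying a GRP78-based luminescent sensor were seeded at 1000 cells/well, pin-dosed with compounds and incubated 16 h. Luciferase reagent was then added, and end-point luminescence was read after 10 min at room temperature.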
AT treatment – qHTS Assay for Identifying a Potential Treatment of Ataxia-Telangiectasia; 320,000 tested, 0.19% active; F2112 A-T fibroblasts, KAP-1 phosphorylation AlphaLISA; neocarzinostatin DNA damage 30 min before lysis; Potency, µM (titrated, usually from 57.5 µM), usual class: activators; also: nearly all actives have a fitted effect of over 45% in size
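hTERT-immortalized A-T patient fibroblasts (F2112), 500 cells/well in OPTI-MEM, 1% FBS, got compounds for 60 min, then NCS for 30 min at 37C. Lysates were then assayed for phospho-KAP-1 by AlphaLISA (anti-pKAP1 donor, anti-KAP1 acceptor beads), 6 hr at 25C.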
ClpP mod – qHTS Assay for Activators of ClpP; purified B. subtilis ClpP, FRET peptide cleavage, 20 min; Potency, µM (doses to about 57.5 µM); 340,000 tested, 1.9% active; AID 651965, 2013; active = well fitted falling curve with a large enough effect; inconclusive = small, poorly fitted or top-dose-only effect; inactive = no such curve, though single readings can be large or run the other way; also: the source files actives as falling curves though it sought activators and does not explain the sign; nearly all actives have a fitted effect of over 65% in size
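ClpP 10 microg/mL final, pH 8 Tris/KCl buffer with BSA, glycerol, Tween-20; compound pinned in; FRET-FV substrate; RT 20 min; Ex320/Em430; ΔFRET vs ADEP 5.8 microM, DMSO, no enzyme.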
TCR activator – Activators of T cell receptors: qHTS campaign; 330,000 tested, under 10 active; primary human leukocytes, anti-CD3, IL-2 HTRF, 48 h; Potency, µM (titrated, usually from 9.22 µM), most hits filed as activators
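48 hr co-incubation of compounds, a-CD3 beads and primary human leukocytes; IL-2 quantified homogeneously by HTRF with anti-IL-2 K and d2 conjugates.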
MBNL1 CUG block – qHTS Assay for Inhibitors of MBNL1-poly(CUG) RNA binding | 280,000 tested, 0.036% active | AID 2675, 2010 | Potency, µM (series often up to 57.5 µM), hits mostly inhibitors | TR-FRET MBNL1-His/biotin-(CUG)12 binding, 665/545 ratio; active = well fitted inhibition curve with a large enough effect in the signal ratio, with a control signal flat, not every such curve was filed as active; inconclusive = small, poorly fitted or top-dose-only effect, or effect the other way, or a change in a side signal; inactive = no such curve, though single readings can be large or run the other way; the % refers to the signal ratio
Target sequence (Q9NR56 whole entry, looked up): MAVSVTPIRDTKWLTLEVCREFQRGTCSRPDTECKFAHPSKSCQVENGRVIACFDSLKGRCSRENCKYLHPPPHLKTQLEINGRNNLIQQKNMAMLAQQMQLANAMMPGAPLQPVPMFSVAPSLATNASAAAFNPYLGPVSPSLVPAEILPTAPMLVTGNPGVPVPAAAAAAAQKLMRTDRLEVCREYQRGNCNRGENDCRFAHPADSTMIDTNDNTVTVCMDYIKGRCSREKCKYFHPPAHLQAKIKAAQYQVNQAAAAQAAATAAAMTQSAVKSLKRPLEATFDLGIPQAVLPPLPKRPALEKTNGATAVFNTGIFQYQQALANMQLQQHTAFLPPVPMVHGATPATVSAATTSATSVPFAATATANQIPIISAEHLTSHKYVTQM
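Inhibition of protein-RNA binding appears as loss of TR-FRET between terbium anti-His antibody on MBNL1-His and streptavidin-XL665 on biotin-(CUG)12. Activity is normalized to buffer-only and uninhibited-complex controls.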
Hits are given with their value; ! = a repeat was not active. Unless noted, calls follow the shape of the dose curve; as a rule, active = well fitted curve in the direction sought with a large enough effect; inconclusive = small, poorly fitted or top-dose-only effect, or another doubt; inactive = no such curve, though single readings can be large; an effect the other way counts as inactive or inconclusive.

For COc1ccc(Cc2nnc(NC(=O)Cc3cccs3)s2)cc1OC the results were Mito fusion yeast inactive, GRP78 ERSR act inactive, AT treatment inactive, ClpP mod 28µM, TCR activator inactive and MBNL1 CUG block inactive.
O=C(COc1ccccc1F)Nc1nnc(-c2ccncc2)s1 was read as Mito fusion yeast inactive, GRP78 ERSR act inactive, AT treatment inactive, ClpP mod inactive, TCR activator inactive and MBNL1 CUG block inactive.
For CC(C)NC(=O)COC(=O)c1ccccc1OCC(=O)Nc1ccc(Br)cc1 the results were ClpP mod inactive.
Screening CSCC[C@H](N)C(=O)N[C@@H](C)C(=O)NCC(=O)N[C@@H](CCCN=C(N)N)C(=O)N[C@@H](CO)C(=O)NCC(=O)N[C@@H](CC(=O)O)C(=O)N[C@@H](CO)C(=O)N[C@@H](CC(=O)O)C(=O)N[C@@H](CCC(=O)O)C(=O)N[C@@H](CC(=O)O)C(=O)N[C@@H](CC(C)C)C(=O)N[C@@H](CC(C)C)C(=O)N[C@@H](CCCCN)C(=O)N[C@@H](C)C(=O)N[C@H](C(=O)O)C(C)C returned GRP78 ERSR act inactive.
`COc1ccc(-c2sc3ccc(OC)cc3c2-c2ccc(O)cc2)cc1` gave GRP78 ERSR act inactive, AT treatment inactive, ClpP mod 28.2µM and TCR activator inactive.
Cc1ccc(CNC(=O)c2c[nH]c3ccc(S(=O)(=O)N4CCOCC4)cc3c2=O)cc1 was read as GRP78 ERSR act inactive and ClpP mod 28µM.
For CN1CCc2c(sc3c2C(=O)NC(c2ccccn2)N3)C1 (configuration not stated) the results were Mito fusion yeast inactive, GRP78 ERSR act inactive, AT treatment inactive, ClpP mod 16µM, TCR activator inactive and MBNL1 CUG block inconclusive.
O=c1cc(O)cc(/C=C/c2ccc(O)c(O)c2)o1 was read as Mito fusion yeast 16µM, GRP78 ERSR act inconclusive and MBNL1 CUG block inconclusive.
Screening Cc1oncc1C(=O)Nc1ccc2ccccc2c1 returned Mito fusion yeast inactive, GRP78 ERSR act inactive, AT treatment inactive, ClpP mod inactive, TCR activator inactive and MBNL1 CUG block inactive.
CCOc1ccc(N(Cc2cc3cc(OC)ccc3[nH]c2=O)S(C)(=O)=O)cc1 was read as Mito fusion yeast inactive, GRP78 ERSR act inactive, AT treatment inactive, ClpP mod 28µM, TCR activator inactive and MBNL1 CUG block inconclusive.
Cc1ccc2oc(-c3ccc(NC(=O)COc4ccccc4)cc3O)nc2c1 was read as GRP78 ERSR act inactive and ClpP mod inactive.
For Cc1ccc(/C=C2\OC(=O)c3ccccc32)cc1 the results were Mito fusion yeast inactive, GRP78 ERSR act inconclusive, AT treatment inactive, ClpP mod 28µM, TCR activator inactive and MBNL1 CUG block inactive.
Cc1ccc(S(=O)(=O)c2cn(Cc3cccc(F)c3)c3cc(N4CCCC4)c(F)cc3c2=O)cc1 was read as GRP78 ERSR act inactive and ClpP mod 3.55µM.
Screening O=C(Cn1ccc(C(F)(F)F)n1)NNC(=O)c1cccnc1 returned Mito fusion yeast inactive, GRP78 ERSR act inactive, AT treatment inactive, ClpP mod inactive, TCR activator inactive and MBNL1 CUG block inactive.
Cc1cc(=O)oc2cc(OCC(=O)N3CCOCC3)ccc12 was read as Mito fusion yeast inactive, GRP78 ERSR act inactive, AT treatment inactive, ClpP mod 15.8µM, TCR activator inactive and MBNL1 CUG block inactive.
For OCCN1CCN(Cc2ccc3c(c2)CN(Cc2cnc(-c4ccccc4)s2)CCO3)CC1 the results were GRP78 ERSR act inactive.
For NC(=O)C1CCCN(Cc2ccc3c(c2)CN(Cc2cn[nH]c2-c2ccc(F)cc2)CCO3)C1 (configuration not stated) the results were GRP78 ERSR act inactive.
Screening CC(C)(CNC(=O)c1cnn(-c2ncc3c(n2)-c2ccccc2CC3)c1C1CC1)N1CCOCC1 returned GRP78 ERSR act inactive.
